# Source: PubChem BioAssay (NCI)
# This is part of a sample that, as a whole, favours compounds with a hit. Of some 83,000 tested, about 20% had one in any assay.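 A percent growth of 40 corresponds to 60% growth inhibition; 0 means no net growth; -100 means all cells died. Active threshold: below 10.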 Calls of active or inactive are those of the source.
# System: HL-60(TB) leukemia
# Assay: NCI-60 one-dose screen, 48 h (100 = growth as untreated, 0 = no growth, -100 = all killed)
# Settings: 10 µM unless noted
row,SMILES,growth
1,COc1ccc2c(c1)c(-c1noc(C(=O)c3cn(C)c4ncc(Br)cc34)n1)cn2C,98.2% (inactive)
2,O=C(NCc1cccnc1)/C(=C\c1ccc(Br)cc1)S(=O)(=O)c1ccccc1,17.4% (inactive)
3,CN(C)C(CNc1oc(-c2cccc3ccccc23)nc1C#N)c1ccco1 (stereo unspecified),74.1% (inactive)
4,CCOc1ccccc1CN1CCc2nc3cc(C(C)(C)C)[nH]n3c(=O)c2C1,99.4% (inactive)
5,C=C1C(=O)O[C@H]2[C@H]1CC/C(COC(=O)CCCCCCCCC(=O)OC/C1=C/CC[C@@]3(C)O[C@H]3[C@H]3OC(=O)C(=C)[C@@H]3CC1)=C\CC[C@@]1(C)O[C@@H]21,-32.8% (active)
6,O=[N+]([O-])c1cc(S(=O)(=O)OCC2CO2)ccc1Cl (stereo unspecified),80.2% (inactive)
7,CCCCc1ccc(NC(=O)N(CCCl)N=O)cc1,98.8% (inactive)
8,COCCOCCOCc1n(Cc2ccc3ccccc3c2)c2ccccc2[n+]1Cc1ccc2ccccc2c1,-53.5% (active)
9,CC[C@]1(O)C[C@H]2CN(CCc3c([nH]c4ccccc34)[C@@](C(=O)OC)(c3cc4c(cc3OC)N(C=O)[C@H]3[C@@](O)(C(=O)OC)[C@H](OC(C)=O)[C@]5(CC)C=CCN6CC[C@]43[C@@H]65)C2)C1,-25.1% (active)
10,C[C@@H]1CC[C@@H]2[C@@H]1[C@H](OC(=O)/C=C/c1ccccc1)[C@]1(c3ccccc3)C[C@@H](OC(=O)CO)[C@@]2(C)O1,105% (inactive)
11,NS(=O)(=O)c1ccc(C(=O)N=Nc2c(O)[nH]c3ccc(Cl)cc23)cc1,102% (inactive)
